In PubChem BioAssay AID1210 (NMMLSC, 2008):
Calls of active or inactive are those of the source.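 The calls were made as follows: active = blocks over 70% of labeled estradiol binding at 10 µM, or over a set limit at 100 nM; inactive = the rest.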

Molecular target: Estrogen receptor beta (Homo sapiens) (UniProt Q92731)
Assay: displacement of fluorescent estrogen from ERbeta – cell-based, Cos7 ERbeta-GFP, flow cytometry, primary screen (AID 1210);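 also: 0% = DMSO vehicle wells and 100% = complete loss of labeled estradiol signal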
Conditions: fluorescent estrogen binding, at 10 µM, stronger effect = higher value

Chain of Estrogen receptor beta (Homo sapiens) (Q92731 whole entry, looked up): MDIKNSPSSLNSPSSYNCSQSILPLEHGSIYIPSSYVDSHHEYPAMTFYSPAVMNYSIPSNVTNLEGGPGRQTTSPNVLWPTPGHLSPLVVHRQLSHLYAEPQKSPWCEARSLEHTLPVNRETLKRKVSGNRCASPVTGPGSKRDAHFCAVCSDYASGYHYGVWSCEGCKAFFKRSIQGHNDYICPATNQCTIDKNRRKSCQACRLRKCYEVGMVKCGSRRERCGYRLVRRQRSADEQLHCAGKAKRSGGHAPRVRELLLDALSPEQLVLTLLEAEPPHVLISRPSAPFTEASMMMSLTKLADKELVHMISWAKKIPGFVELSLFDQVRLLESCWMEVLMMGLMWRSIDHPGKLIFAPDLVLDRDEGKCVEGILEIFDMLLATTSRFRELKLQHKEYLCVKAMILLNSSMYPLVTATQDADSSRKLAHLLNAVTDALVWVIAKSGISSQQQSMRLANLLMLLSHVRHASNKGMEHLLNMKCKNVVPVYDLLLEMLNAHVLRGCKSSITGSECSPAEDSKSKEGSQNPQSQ

Question: How did the inhibition turn out when `CSCCC(NC(=O)c1ccco1)C(=O)OCC(=O)Nc1sccc1C#N` (stereo unspecified) was run?
Answer: Its inhibition is 6% (inactive).

Question: With `COC(=O)c1ccc2c(=O)n(CC3CCCO3)c(SCC(=O)Nc3ccccc3Cl)nc2c1` (stereo unspecified) as the molecule, how does the inhibition read?
Answer: The inhibition was 65% (inactive).

Question: `CC1Cc2ccccc2N1C(=O)CSc1nnc(-c2ccc(S(=O)(=O)N3CCCC3)cc2)o1` (stereo unspecified) was tested. Which inhibition did it give?
Answer: The inhibition was 54% (inactive).

Question: `CCCc1nnc2n1N=C(c1ccc(-c3cc(Cl)ccc3Cl)o1)CS2` was tested. Which inhibition did it give?
Answer: Its inhibition is 43% (inactive).

Question: With `O=C(COC(=O)c1cccc(S(=O)(=O)N2CCc3ccccc3C2)c1)NCc1ccco1` as the molecule, how does the inhibition read?
Answer: The inhibition was 29% (inactive).

Question: For `CCOc1cc(N2CCOCC2)c(OCC)cc1NC(=O)c1cc(-c2ccco2)nc2ccccc12`, which inhibition is on record?
Answer: The inhibition was 47% (inactive).

Question: For `COc1cc(/C=C2\OC(=O)c3c(OC)cccc32)ccc1O`, which inhibition is on record?
Answer: The inhibition was 55% (inactive).

Question: Which inhibition does the source give for `COc1ccc(C2=NN(C(=O)c3cccnc3)C(c3ccccc3)C2)cc1` (stereo unspecified) here?
Answer: Its inhibition is 41% (inactive).

Question: With `Cc1ccc(NC(=O)CSc2nnnn2-c2ccc3c(c2)OCO3)cc1C` as the molecule, how does the inhibition read?
Answer: The inhibition was 32% (inactive).

Question: `CCOC(=O)N1CCN(c2ccc(O)cc2)CC1` was tested. Which inhibition did it give?
Answer: Its inhibition is 45% (inactive).

Question: With `CC(=O)c1sc2nc(SCC(=O)N3CCCCC3)[nH]c(=O)c2c1C` as the molecule, how does the inhibition read?
Answer: The inhibition was 27% (inactive).

Question: With `Cc1nnc(SCC(=O)NC(=O)NCc2ccco2)n1Cc1ccccc1` as the molecule, how does the inhibition read?
Answer: Its inhibition is 71% (active).

Question: How did the inhibition turn out when `COc1ccccc1N1CCN(C(=O)c2ccc3nc(-c4ccco4)c(-c4ccco4)nc3c2)CC1` was run?
Answer: Its inhibition is 60% (inactive).

Question: Which inhibition does the source give for `O=C(O)c1ccc2c(c1)C1C=CCC1C(c1cc3c(cc1Br)OCO3)N2` (stereo unspecified) here?
Answer: The inhibition was 38% (inactive).

Question: With `CCOC(=O)c1ccc(NC(=O)CSc2nc(C)cc(=O)[nH]2)cc1` as the molecule, how does the inhibition read?
Answer: Its inhibition is 30% (inactive).

Question: For `CCOc1[nH]c(/N=C/c2ccco2)c(C#N)c1C#N`, which inhibition is on record?
Answer: Its inhibition is 35% (inactive).

Question: For `COC(=O)c1[nH]c2ccc(C)cc2c1NC(=O)CN1CCCc2ccccc21`, which inhibition is on record?
Answer: The inhibition was 56% (inactive).

Question: With `O=C(Cc1cccs1)Nc1ccc(-c2nnn(CC(=O)N3CCOCC3)n2)cc1` as the molecule, how does the inhibition read?
Answer: The inhibition was 30% (inactive).

Question: With `Cc1cc(-c2ccccc2)nc2cc(C(N)=O)nn12` as the molecule, how does the inhibition read?
Answer: The inhibition was 49% (inactive).

Question: With `Cc1ccc(C2=Nc3ccccc3N=C(c3ccco3)C2)c(O)c1` as the molecule, how does the inhibition read?
Answer: The inhibition was 2% (inactive).

Question: How did the inhibition turn out when `COc1ccc(/C=N/NC(=O)c2nc(-c3ccccc3)n(-c3ccccc3)n2)c(O)c1` was run?
Answer: Its inhibition is 45% (inactive).

Question: `COc1cc(CCC(=O)OCC(=O)Nc2ncc(Cl)cc2Cl)cc(OC)c1OC` was tested. Which inhibition did it give?
Answer: The inhibition was 52% (inactive).

Question: Which inhibition does the source give for `O=C(NCc1ccco1)c1cc2c(s1)CSC2` here?
Answer: Its inhibition is 32% (inactive).

Question: `COc1ccc(C2C=C(c3ccc(Cl)cc3)Nc3nc(NC(C)=O)nn32)cc1` (stereo unspecified) was tested. Which inhibition did it give?
Answer: Its inhibition is 16% (inactive).

Question: For `COc1cc(O)c2c(=O)c3c(OC)c(O)ccc3oc2c1`, which inhibition is on record?
Answer: The inhibition was 41% (inactive).

Question: For `COc1ccc(C2Nc3ccccc3C(=O)N2c2ccc(F)cc2)cc1CSc1ccccn1` (stereo unspecified), which inhibition is on record?
Answer: Its inhibition is 6% (inactive).

Question: Which inhibition does the source give for `O=C(Nc1nccs1)c1nc(-c2ccccc2)n(-c2ccccc2)n1` here?
Answer: The inhibition was 38% (inactive).

Question: `COc1cccc2sc(Nc3nnc(-c4ccc(F)cc4)o3)nc12` was tested. Which inhibition did it give?
Answer: The inhibition was 33% (inactive).

Question: `O=[N+]([O-])c1ccc(Cl)c2c1C1C=CCC1C(c1ccccn1)N2` (stereo unspecified) was tested. Which inhibition did it give?
Answer: The inhibition was 0% (inactive).

Question: With `Cc1ccccc1Nc1nnc(SCC(=O)NCc2ccco2)s1` as the molecule, how does the inhibition read?
Answer: Its inhibition is 26% (inactive).

Question: `C/C=C/COC(=O)c1[nH]c2c(c1C)C(=O)CC(c1ccco1)C2` (stereo unspecified) was tested. Which inhibition did it give?
Answer: Its inhibition is 53% (inactive).

Question: For `O=C(c1cc2sccc2n1Cc1ccccc1)N1CCc2ccccc21`, which inhibition is on record?
Answer: The inhibition was 42% (inactive).

Question: With `CCOC(=O)c1c(/N=C/c2ccc(O)cc2O)sc2c1CCC2` as the molecule, how does the inhibition read?
Answer: The inhibition was 33% (inactive).

Question: For `O=C(c1cccc(F)c1)N1CCN(C(=O)c2cc3ncc(Br)cn3n2)CC1`, which inhibition is on record?
Answer: The inhibition was 26% (inactive).

Question: How did the inhibition turn out when `Cn1c(-c2ccc3nc(N)sc3c2)nc2cc(N)ccc21` was run?
Answer: Its inhibition is 68% (inactive).

Question: For `Cc1ccccc1OCC1Cc2c(nc(N)c(C#N)c2N)O1` (stereo unspecified), which inhibition is on record?
Answer: The inhibition was 25% (inactive).

Question: `CC1(C)N=C(N)N=C(N)N1c1ccc(C(=O)O)cc1` was tested. Which inhibition did it give?
Answer: Its inhibition is 22% (inactive).

Question: How did the inhibition turn out when `Oc1ccc(-c2nc(-c3ccc(O)c(O)c3)cs2)cc1` was run?
Answer: Its inhibition is 55% (inactive).

Same assay, conditions: fluorescent estrogen binding, ligand binding inhibition, at 0.1 µM, stronger effect = higher value

Question: How did the inhibition turn out when `CSCCC(NC(=O)c1ccco1)C(=O)OCC(=O)Nc1sccc1C#N` (stereo unspecified) was run?
Answer: Its inhibition is 28%.

Question: Which inhibition does the source give for `COC(=O)c1ccc2c(=O)n(CC3CCCO3)c(SCC(=O)Nc3ccccc3Cl)nc2c1` (stereo unspecified) here?
Answer: The inhibition was 4%.

Question: `CC1Cc2ccccc2N1C(=O)CSc1nnc(-c2ccc(S(=O)(=O)N3CCCC3)cc2)o1` (stereo unspecified) was tested. Which inhibition did it give?
Answer: The inhibition was 19%.

Question: For `CCCc1nnc2n1N=C(c1ccc(-c3cc(Cl)ccc3Cl)o1)CS2`, which inhibition is on record?
Answer: The inhibition was 48%.

Question: How did the inhibition turn out when `O=C(COC(=O)c1cccc(S(=O)(=O)N2CCc3ccccc3C2)c1)NCc1ccco1` was run?
Answer: The inhibition was 5%.

Question: Which inhibition does the source give for `CCOc1cc(N2CCOCC2)c(OCC)cc1NC(=O)c1cc(-c2ccco2)nc2ccccc12` here?
Answer: Its inhibition is 48%.

Question: How did the inhibition turn out when `COc1cc(/C=C2\OC(=O)c3c(OC)cccc32)ccc1O` was run?
Answer: The inhibition was 28%.

Question: Which inhibition does the source give for `COc1ccc(C2=NN(C(=O)c3cccnc3)C(c3ccccc3)C2)cc1` (stereo unspecified) here?
Answer: Its inhibition is 12%.

Question: `Cc1ccc(NC(=O)CSc2nnnn2-c2ccc3c(c2)OCO3)cc1C` was tested. Which inhibition did it give?
Answer: The inhibition was 34%.

Question: For `CCOC(=O)N1CCN(c2ccc(O)cc2)CC1`, which inhibition is on record?
Answer: Its inhibition is 34%.

Question: With `CC(=O)c1sc2nc(SCC(=O)N3CCCCC3)[nH]c(=O)c2c1C` as the molecule, how does the inhibition read?
Answer: Its inhibition is 12%.

Question: Which inhibition does the source give for `Cc1nnc(SCC(=O)NC(=O)NCc2ccco2)n1Cc1ccccc1` here?
Answer: The inhibition was 53%.

Question: `COc1ccccc1N1CCN(C(=O)c2ccc3nc(-c4ccco4)c(-c4ccco4)nc3c2)CC1` was tested. Which inhibition did it give?
Answer: Its inhibition is 11%.

Question: With `O=C(O)c1ccc2c(c1)C1C=CCC1C(c1cc3c(cc1Br)OCO3)N2` (stereo unspecified) as the molecule, how does the inhibition read?
Answer: The inhibition was 6%.

Question: Which inhibition does the source give for `CCOC(=O)c1ccc(NC(=O)CSc2nc(C)cc(=O)[nH]2)cc1` here?
Answer: The inhibition was 2%.

Question: `CCOc1[nH]c(/N=C/c2ccco2)c(C#N)c1C#N` was tested. Which inhibition did it give?
Answer: The inhibition was 15%.

Question: With `COC(=O)c1[nH]c2ccc(C)cc2c1NC(=O)CN1CCCc2ccccc21` as the molecule, how does the inhibition read?
Answer: Its inhibition is 26%.

Question: With `O=C(Cc1cccs1)Nc1ccc(-c2nnn(CC(=O)N3CCOCC3)n2)cc1` as the molecule, how does the inhibition read?
Answer: The inhibition was 2%.

Question: For `Cc1cc(-c2ccccc2)nc2cc(C(N)=O)nn12`, which inhibition is on record?
Answer: The inhibition was 14%.

Question: For `Cc1ccc(C2=Nc3ccccc3N=C(c3ccco3)C2)c(O)c1`, which inhibition is on record?
Answer: The inhibition was 29%.

Question: Which inhibition does the source give for `COc1ccc(/C=N/NC(=O)c2nc(-c3ccccc3)n(-c3ccccc3)n2)c(O)c1` here?
Answer: The inhibition was 33%.

Question: How did the inhibition turn out when `COc1cc(CCC(=O)OCC(=O)Nc2ncc(Cl)cc2Cl)cc(OC)c1OC` was run?
Answer: Its inhibition is 8%.

Question: `O=C(NCc1ccco1)c1cc2c(s1)CSC2` was tested. Which inhibition did it give?
Answer: Its inhibition is 12%.

Question: Which inhibition does the source give for `COc1ccc(C2C=C(c3ccc(Cl)cc3)Nc3nc(NC(C)=O)nn32)cc1` (stereo unspecified) here?
Answer: Its inhibition is 21%.

Question: Which inhibition does the source give for `COc1cc(O)c2c(=O)c3c(OC)c(O)ccc3oc2c1` here?
Answer: Its inhibition is 25%.

Question: For `COc1ccc(C2Nc3ccccc3C(=O)N2c2ccc(F)cc2)cc1CSc1ccccn1` (stereo unspecified), which inhibition is on record?
Answer: Its inhibition is 30%.

Question: How did the inhibition turn out when `O=C(Nc1nccs1)c1nc(-c2ccccc2)n(-c2ccccc2)n1` was run?
Answer: The inhibition was 22%.

Question: How did the inhibition turn out when `COc1cccc2sc(Nc3nnc(-c4ccc(F)cc4)o3)nc12` was run?
Answer: The inhibition was 17%.

Question: `O=[N+]([O-])c1ccc(Cl)c2c1C1C=CCC1C(c1ccccn1)N2` (stereo unspecified) was tested. Which inhibition did it give?
Answer: The inhibition was 19%.

Question: Which inhibition does the source give for `Cc1ccccc1Nc1nnc(SCC(=O)NCc2ccco2)s1` here?
Answer: Its inhibition is 18%.

Question: With `C/C=C/COC(=O)c1[nH]c2c(c1C)C(=O)CC(c1ccco1)C2` (stereo unspecified) as the molecule, how does the inhibition read?
Answer: The inhibition was 11%.

Question: For `O=C(c1cc2sccc2n1Cc1ccccc1)N1CCc2ccccc21`, which inhibition is on record?
Answer: Its inhibition is 2%.

Question: How did the inhibition turn out when `CCOC(=O)c1c(/N=C/c2ccc(O)cc2O)sc2c1CCC2` was run?
Answer: The inhibition was 22%.

Question: With `O=C(c1cccc(F)c1)N1CCN(C(=O)c2cc3ncc(Br)cn3n2)CC1` as the molecule, how does the inhibition read?
Answer: The inhibition was 38%.

Question: With `Cn1c(-c2ccc3nc(N)sc3c2)nc2cc(N)ccc21` as the molecule, how does the inhibition read?
Answer: The inhibition was 17%.

Question: How did the inhibition turn out when `Cc1ccccc1OCC1Cc2c(nc(N)c(C#N)c2N)O1` (stereo unspecified) was run?
Answer: Its inhibition is 11%.

Question: With `CC1(C)N=C(N)N=C(N)N1c1ccc(C(=O)O)cc1` as the molecule, how does the inhibition read?
Answer: Its inhibition is 11%.

Question: How did the inhibition turn out when `Oc1ccc(-c2nc(-c3ccc(O)c(O)c3)cs2)cc1` was run?
Answer: Its inhibition is 54%.
